The test system of assay [1] is Human papillomavirus type 1a protein E7 (residues 44-93). The experiment in a line: small molecules binding HPV E7 44-93 – biochemical, small-molecule microarray, residues 44-93, 635 nm fluorescence, primary screen (AID 1108).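 Also: E7 fragment applied at 1 µg/mL in TBST for 1 h at 4 C; score combines spot fluorescence with its signal to noise ratio.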 Particulars: fluorescence 635 nm, higher = more signal.
Assay [2] can be described thus: hepatitis C replication reporter changes, two-sided – Huh7 cells, luciferase reporter, HCV replication inhibitor project, primary screen (AID 1109).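 Also: huh7 hepatoma cells harbouring a luciferase neomycin HCV replicon reporter; luciferase luminescence as measure of HCV replicon replication; test concentration not given here.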 Particulars: Huh7 HCV replicon luciferase reporter, 48 h; higher = more signal. For orientation: In a reporter assay the amount or activity of a reporter protein is the signal.
The target in assay [3] is Left-right determination factor 2 (Homo sapiens) (UniProt O00292). Briefly: small molecules binding LEFTY2 protein – biochemical, small-molecule microarray, 635 nm fluorescence scan, primary screen (AID 1110). Particulars: higher = more signal.
Assay [4] addresses Calmodulin-1 (Homo sapiens) (UniProt P0DP23). Briefly: small molecules binding calmodulin-1 with EGTA – biochemical, small-molecule microarray, Cy5-labelled CALM1, profiling panel (AID 1111).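 Also: labelled calmodulin applied in Tris saline Tween buffer holding calcium plus EGTA and DTT.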 Particulars: Cy5-CALM1 binding fluorescence, higher = more signal.
For assay [5] the target is unchanged. The experiment in a line: small molecules binding Ca-loaded calmodulin-1 – biochemical, small-molecule microarray, Cy5-labelled CALM1, plus calcium, artefact control for SMM control-protein annotation, profiling panel (AID 1112).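 Also: score merges spot fluorescence with signal to noise from triplicate slides.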 As to conditions: Cy5-CALM1 binding fluorescence, higher = more signal.
Assay [6] is described as follows: probe aWnt5a binding to arrayed compounds – biochemical, biotinylated probe, 635/667 nm fluorescence, primary screen (AID 1113).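 Also: score merges 667 nm fluorescence intensity with signal-to-noise per printed feature.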 Particulars: small-molecule microarray, higher = more signal.
Assay [7] in a line: probe aShh binding to arrayed compounds – biochemical, biotinylated probe, 635/667 nm fluorescence, primary screen (AID 1114).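 Also: probe is biotin-labelled aShh protein from a stem cell growth factor screen; measures binding of labelled protein to compounds printed on the slide; score merges feature fluorescence at 667 nm with signal-to-noise.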 As to conditions: small-molecule microarray, higher = more signal.
A short description of assay [8]: probe aNog binding to arrayed compounds – biochemical, biotinylated probe, 635/667 nm fluorescence, primary screen (AID 1115).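 Also: probe is biotinylated aNog protein used at 0.15 µg/mL for 1 h at 4 C; z-score combines 667 nm fluorescence of each spot with its signal to noise.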 As to conditions: small-molecule microarray, higher = more signal.
The target of assay [9] is Torsin-1A-interacting protein 1 (Homo sapiens) (UniProt Q5JTV8). Briefly: compound microarray binding of lysate hLAP1 – cell lysate, small-molecule microarray, COS7 lysate, 635/667 nm fluorescence, primary screen (AID 1116). Particulars: 635 nm fluorescence, higher = more signal.
In assay [10] the target is Alpha-bungarotoxin (Bungarus multicinctus) (UniProt P60615). The experiment in a line: compounds binding labelled alpha-BTX control protein – biochemical, small-molecule microarray, Alexa647 label, 635/667 nm fluorescence, artefact control for SMM control protein annotation, profiling panel (AID 1117). Particulars: alpha-BTX-A647 binding fluorescence, higher = more signal.
Sequence of Alpha-bungarotoxin (Bungarus multicinctus) (P60615 whole entry, looked up): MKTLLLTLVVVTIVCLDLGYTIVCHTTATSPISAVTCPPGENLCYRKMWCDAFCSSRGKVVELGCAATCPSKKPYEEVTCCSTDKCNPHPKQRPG

Sequence of Left-right determination factor 2 (Homo sapiens) (O00292 whole entry, looked up): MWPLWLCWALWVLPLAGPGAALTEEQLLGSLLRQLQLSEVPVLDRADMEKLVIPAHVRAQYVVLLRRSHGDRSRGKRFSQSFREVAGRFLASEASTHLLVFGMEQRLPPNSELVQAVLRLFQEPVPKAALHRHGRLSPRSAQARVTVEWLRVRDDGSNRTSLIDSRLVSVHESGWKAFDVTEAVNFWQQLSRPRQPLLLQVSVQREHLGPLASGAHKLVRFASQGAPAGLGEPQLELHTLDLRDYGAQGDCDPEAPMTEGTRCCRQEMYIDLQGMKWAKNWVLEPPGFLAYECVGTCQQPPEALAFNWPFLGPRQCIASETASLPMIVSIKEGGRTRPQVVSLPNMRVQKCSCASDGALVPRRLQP
Sequence of Torsin-1A-interacting protein 1 (Homo sapiens) (Q5JTV8 whole entry, looked up): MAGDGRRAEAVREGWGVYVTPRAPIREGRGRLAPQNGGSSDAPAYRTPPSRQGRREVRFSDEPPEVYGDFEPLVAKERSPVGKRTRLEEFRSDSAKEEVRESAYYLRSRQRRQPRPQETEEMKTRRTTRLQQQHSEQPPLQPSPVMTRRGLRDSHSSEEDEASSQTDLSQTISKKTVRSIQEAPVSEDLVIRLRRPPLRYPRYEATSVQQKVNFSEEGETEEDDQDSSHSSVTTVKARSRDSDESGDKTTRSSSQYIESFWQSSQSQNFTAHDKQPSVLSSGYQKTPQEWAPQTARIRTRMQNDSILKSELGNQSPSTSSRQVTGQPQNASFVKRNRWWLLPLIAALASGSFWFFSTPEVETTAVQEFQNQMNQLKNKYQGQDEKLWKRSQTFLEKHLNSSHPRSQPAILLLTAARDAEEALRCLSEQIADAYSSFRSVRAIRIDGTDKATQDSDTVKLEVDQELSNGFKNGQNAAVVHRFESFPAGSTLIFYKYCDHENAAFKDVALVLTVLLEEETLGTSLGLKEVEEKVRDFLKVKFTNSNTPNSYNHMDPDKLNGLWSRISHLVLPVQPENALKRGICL

On to `C=CC[C@@]1(C(=O)NCCCOC)N=C(c2ccc(OCCCO)cc2)O[C@@H]1c1ccccc1`, for which the composite z-score in [1] is 1.06; in [3] it was -0.526; in [4], 1.94; in assay [5], 0.626; in assay [6], 0.155; in [7], -0.102. The composite z-score in assay [8] is 0.365; in assay [9], 2.89; in [10], -0.146. In [2], the z-score is -0.449.
Turning to `CCOC(=O)C[C@H]1[C@H](OC(=O)c2ccccc2-c2ccccc2)[C@@H](NC(=O)c2ccc3ccccc3n2)c2cc(OCCCO)ccc2N1C(=O)Cc1ccc(OC)cc1`, the composite z-score in [1] was 0.345; in assay [3] it was 0.414; in assay [4], -0.216; in [5], -0.224; in assay [6], -0.124; in [7], -0.182. Further, the composite z-score is -0.147 in assay [8], 0.781 in assay [9] and 0.365 in assay [10]. In addition, in assay [2], the z-score is -2.09.
Take `CCCC[C@@H](O)C1=C(COC)C[C@H]2C(=O)N(C)C(=O)[C@H]2[C@H]1CO`: the composite z-score in [1] was 0.0944; in assay [3], 0.822; in assay [4], -0.419; in [5], -0.573; in [6] it was -0.0417; in assay [7], -0.138. The composite z-score was -0.267 in assay [8], 0.13 in [9] and -0.165 in assay [10]. Moreover, the z-score in [2] was -0.338.
For `CCC1=C2CN(Cc3ccccc3)[C@@H](C(=O)Cc3ccccc3)C2C=CCC1` (stereo not given in full), the composite z-score is 1.4 in assay [1]; 0.133 in assay [3]; -0.0133 in assay [4]; -0.429 in assay [5]; -0.124 in assay [6]; -0.211 in [7]. The composite z-score was -0.185 in assay [8], 0.0878 in [9] and 0.0601 in [10]. The molecule also came in with a z-score in [2] of -0.618.
For the molecule `C=CCN1Cc2ccccc2[C@@H]2OC(c3ccc(OCCCO)cc3)=N[C@]2(CC=C)C1=O`, the composite z-score is 0.139 in assay [1]; 0.718 in assay [3]; 0.698 in [4]; -0.0856 in assay [5]; 0.128 in assay [6]; 0.0469 in [7]. The composite z-score in assay [8] amounted to 0.634; in assay [9], 2.02; in assay [10], 2.04. The z-score in assay [2] was -1.43.
Regarding `O=C1C[C@]2(c3ccc([N+](=O)[O-])cc3)C(=O)N(C3CC3)c3cc(CO)ccc3[C@H]2N1CC12CC3CC(CC(C3)C1)C2`, the composite z-score was 0.471 in assay [1]; -1.6 in [3]; -0.448 in assay [4]; -0.87 in [5]; -0.148 in assay [6]; -0.124 in assay [7]. Also, the composite z-score in assay [8] was 0.632; in assay [9], -0.604; in assay [10], -0.444. Moreover, the z-score in assay [2] was -0.479.
For `O=C(NCc1ccc(F)cc1)[C@H]1C[C@H]2C(=O)NCC(=O)N2[C@H]1c1ccc(O)cc1`, the composite z-score is 1.03 in [1]; 0.887 in [3]; -0.449 in assay [4]; 0.0871 in [5]; -0.0684 in assay [6]; -0.0553 in assay [7]. The composite z-score was -0.132 in assay [8], 0.605 in assay [9] and -0.144 in assay [10]. In addition, the z-score in assay [2] is -0.0497.
Regarding `COc1ccc([Si](C)(C)[C@H]2[C@H](CC(=O)N3CCC[C@H]3CO)O[C@@]3(C(=O)N(Cc4ccc(N5CCOC5=O)cc4)c4ccccc43)[C@@H]2C)cc1`, the composite z-score was 1.37 in assay [1]; 0.75 in [3]; 0.655 in assay [4]; 0.0967 in [5]; 0.0194 in assay [6]; -0.223 in assay [7]. The composite z-score is -0.172 in [8], 0.833 in assay [9] and 1.08 in assay [10]. Besides, the z-score in assay [2] is -2.52.
With `CCCCCN1CC=CC23O[C@@H]4/C=C\CCC(C)OC(=O)C4[C@H]2C(=O)N(C(CO)C(C)C)[C@@H]3C1=O` (stereo not given in full), the composite z-score in assay [1] is -0.333; in assay [3], -0.214; in assay [4] it was -0.983; in [5], -0.876; in assay [6], -0.172; in assay [7] it was -0.469. The composite z-score was -0.463 in assay [8], 0.163 in assay [9] and 0.0325 in assay [10]. In [2], this molecule registered a z-score of -1.64.
For `COc1ccc([Si](C)(C)[C@@H]2[C@@H](CCO)O[C@]3(C(=O)N(Cc4ccccc4)c4ccc(N5CCOC5=O)cc43)[C@H]2C)cc1`, the composite z-score is 1.35 in assay [1]; 0.217 in [3]; 0.623 in assay [4]; 0.521 in [5]; 0.394 in assay [6]; -0.0793 in assay [7]. The composite z-score in assay [8] is 0.0139; in assay [9], 0.855; in [10], 1.09. Further, the z-score in assay [2] is -4.17.
For the molecule `COc1cccc(C)c1NC(=O)O[C@H]1[C@H](OC(=O)Nc2ccccc2-c2ccccc2)[C@H](OC(=O)Nc2ccccc2-c2ccccc2)[C@@H](OC)O[C@@H]1CO`, the composite z-score is 1.41 in assay [1]; 0.679 in assay [3]; 1.72 in assay [4]; 0.11 in assay [5]; 0.0304 in [6]; -0.0192 in [7]. Also, the composite z-score in [8] was -0.518; in assay [9] it was 1.26; in assay [10], 0.688. This molecule came in with a z-score in [2] of -2.36.
